Test results as given in PubChem BioAssay (NCATS).
Activity calls are given as the source filed them. Calls follow the shape of the dose curve; as a rule, active = well fitted curve in the direction sought with a large enough effect; inconclusive = small, poorly fitted or top-dose-only effect, or another doubt; inactive = no such curve, though single readings can be large or run the other way.

test: Cellular Toxicity (caspase-3) BJ (AID 658); details: BJ fibroblasts, luminescence, normalized: DMSO 0%, staurosporine 100%; series mostly up to 91.7 µM
Text: NIH Chemical Genomics Center [NCGC]
NIH Molecular Libraries Screening Centers Network [MLSCN]
National Institutes of Environmental Health Sciences [NIEHS]
National Toxicology Program [NTP]
We have developed a 1536-well cell-based assay for quantitative high throughput screening (qHTS) against a number of cell lines to determine in vitro caspase 3/7 activity of small molecules. This particular assay uses BJ cell line which is derived from normal human foreskin fibroblast.
NCGC Assay Protocol Summary:
The Caspase-Glo 3/7 assay (Promega) is a homogeneous method to measure caspase-3 and caspase-7 activities in cultured cells. The quantitation of caspase 3/7 activity is based on the cleavage of a peptide-aminoluciferin substrate. After caspase cleaves the substrate the free aminoluciferin is liberated and serves as the substrate of luciferase, which generates the light. The luminescent signal is proportional to amount of caspase 3/7 activity present.
Using the Caspase-Glo 3/7 assay, the amount of caspase 3/7 activity was measured in the BJ cell line with complete culture medium following compound treatment for 16 hours. The assay was performed in opaque white 1536-well plates. In the screen, staurosporine and tamoxifen were used as positive controls. Library compounds were measured for their ability to cause the activation of caspase 3/7 in the cell line, as reflected by an increase in luminescence signal, in a concentration-dependent manner. Data were normalized to the controls for basal activity (DMSO only) and 100% stimulation (10 uM staurosporine). AC50 values were determined from concentration-response data modeled with the standard Hill equation.
qHTS protocol for caspase 3/7 assay in the BJ cells
[Step] [Parameter] [Value] [Description]
1. Reagent; 5 uL; 1000 the BJ cells/well
2. Time; 5 hr; 37 °C incubation
4. Controls; 23 nL; Tamoxifen 0.23 uM to 100 uM & staurosporine 1.4 pM to 100 uM
5. Time; 16 hr; 37 °C incubation
6. Reagent; 5 uL; Caspase-Glo 3/7 reagent
7. Time; 1 hr; Room Temperature
8. Detection; Luminescence; Viewlux plate reader
Keywords: caspase 3/7, apoptosis, the BJ cell line, luminescence, NTPHTS, NTPHTS_NCGC, NIEHS, EPA, DSSTox, MLSMR, MLSCN, NIH Roadmap, qHTS, NCGC

SMILES | outcome
Nc1ccc(Cl)cc1 | inactive
O=C(O)COc1ccccc1 | inactive
COC(C)(C)CCCC(C)C/C=C/C(C)=C/C(=O)OC(C)C (stereo unspecified) | inactive
Cc1cc(O)ccc1Cl | inactive
CCOCCOC(C)=O | inactive
CN(C)NC(=O)CCC(=O)O | inactive
CCCCOC(=O)c1ccccc1C(=O)OCc1ccccc1 | inactive
CCOP(=O)(NC(C)C)Oc1ccc(SC)c(C)c1 (stereo unspecified) | inactive
CCCCCCCCc1ccc(O)cc1 | inactive
Nc1ccc(Sc2ccc(N)cc2)cc1 | inactive
O=[N+]([O-])c1c(Cl)c(Cl)cc(Cl)c1Cl | inactive
COc1ccc(C(c2ccc(OC)cc2)C(Cl)(Cl)Cl)cc1 | inactive
O=[N+]([O-])c1cc([N+](=O)[O-])c2ccccc2c1 | inactive
CN(C)[C@@H]1C(=O)C(C(N)=O)=C(O)[C@@]2(O)C(=O)C3=C(O)c4c(O)cccc4[C@@](C)(O)[C@H]3[C@H](O)[C@@H]12 | inactive
Nc1ccc([N+](=O)[O-])cc1 | inactive
Nc1ccc(Cl)cc1N | inactive
CC(C)(O)C(=O)Nc1ccc([N+](=O)[O-])c(C(F)(F)F)c1 | inactive
O=[N+]([O-])c1c2ccccc2cc2ccccc12 | inactive
C1CCC(NC2CCCCC2)CC1 | inactive
CCCCC(CC)COC(=O)c1ccccc1C(=O)OCC(CC)CCCC (stereo unspecified) | inactive
CC(=O)[O][Hg][c]1ccccc1 | inactive
O=C(O)C(Cl)Cl | inactive
C=CC(=O)NCNC(=O)C=C | inactive
O=S(=O)(c1ccc(Cl)cc1)c1ccc(Cl)cc1 | inactive
OCCCBr | inactive
c1cc2ccc3cccc4ccc(c1)c2c34 | inactive
